Data from PubChem BioAssay AID686978 (National Center for Advancing Translational Sciences (NCATS), 2013).
Values joined by “and” are separate entries in the source; they are usually repeats but may differ in a detail not shown here. Equal entries are not always repeated. Out of some 420,000 compounds screened, about 64,000 (15%) were called active. Another 27% or so got no clear call; they are omitted. Only a selection was taken, and actives are over-represented in it overall. A number with no mark means an inactive call. The call rests on the fitted dose curve; in most records, active means well fitted inhibition curve with a large enough effect; inconclusive means small, poorly fitted or top-dose-only effect; inactive means flat fitted curve, though single readings scatter.

test: qHTS for Inhibitors of human tyrosyl-DNA phosphodiesterase 1 (TDP1): qHTS in cells in absence of CPT; settings: DT40 Tdp1-/- hTDP1 cells, no CPT, ATP luminescence, 48 h; series mostly up to 46.2 µM; activity change, negative = growth inhibition: at the top concentration; further: nearly all actives have a fitted effect of over 55% in size
Summary of the method: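 DT40 Tdp1-/-;hTDP1 cells, no CPT (DMSO vehicle only), 400 cells/well; compounds pin-transferred; ≥48 hr, 37 °C; CellTiter-Glo 30 min RT dark, luminescence read.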
On the % scale 0 is the no-effect control and ±100 the full control effect; potency means the concentration at half of the fitted maximal effect.

Structure (SMILES)	activity change, negative = growth inhibition	Potency
CN1CCC(N(C)Cc2cccnc2)CC1	-2.53%	
CCCCn1c(=O)c(C(=O)Nc2ccccc2Cl)c(O)c2ccccc21		25.9 µM (active)
CC1CCCCN1Cc1cccnc1 (centres undefined)	-1.31%	
CCN(CC)c1ccc([N+](=O)[O-])c2cccnc12	-6.29%	
Cn1c(O)c(C=NCCN2CCNCC2)c(=O)n(C)c1=O	-2.35%	
c1cncc(CNC2=NCCC2)c1	-15%	
COC(=O)COc1cc(C)cc2oc(=O)c3c(c12)CCCC3		inactive
CC12CN3CC(C)(CN(C1)C3c1cccs1)C2 (centres undefined)	-6.5%	
O=c1c2ccccc2nc(-c2ccccc2)n1-c1ccccn1	-2.29%	
O=c1[nH]c(=O)n(CCc2ccc(F)cc2)c(O)c1/C=N/N1CCCCC1	-14.5%	
CN(C)c1nc(N(C)C)nc(N(C#N)CCCl)n1	-14.3%	
CC(C)(Cc1c[nH]c2ccc(Cl)cc12)NCCOc1ccccc1OCC1CC1		26.6 µM (active) and 5.17 µM (active)
CC(=O)Nc1cc(-c2cccc(CO)c2)cn2c(-c3cccc(C(F)(F)F)c3)cnc12		18.4 µM (active)
O=C(NC(=S)N1C[C@H]2C[C@H](C1)c1cccc(=O)n1C2)c1ccc(F)cc1	-2.67%	
O=C(COC(=O)Cc1ccccc1)Nc1ccc(F)cc1	1.09%	
CCN1CCN(C(=O)Cc2coc3cc(C)cc(C)c23)CC1	-10.5%	
CCOP(=O)(OCC)C(O)c1ccc(OC)cc1OC (centres undefined)	-3.05%	
O=C(O)/C=C/c1ccc2c(c1)OCO2	3.92%	
CCN1C(=O)NC(=O)C2(CCCC2)C1=O	-4.11%	
C[C@@H]1C[C@@H]2O[C@H]2/C=C\C=C\C(=O)Cc2c(Cl)c(O)cc(O)c2C(=O)O1		0.164 µM (active)
CCOCCCNC(=O)c1c(NC(=O)c2nc(SC)ncc2Cl)sc2c1CCCC2		11.6 µM (active)
O=C(c1ccccc1[N+](=O)[O-])N1CCC2(CC1)OCCO2	-1.62%	
CC(C)N(CC#CCC1(O)c2ccccc2-c2ccccc21)C(C)C	-24.2%	
Cc1cccc(NC(=O)OC2CN3CCC2CC3)c1 (centres undefined)	-16%	
NCCc1ccc(S(=O)(=O)F)cc1	0.906%	

Structure (SMILES)	activity change, negative = growth inhibition	Potency
CCOc1cccc(=NC2CCCCC2)c2c(C)[nH]c(C)c12		5.8 µM (active)
COC1=C[C@]23CCCN2CCc2cc4c(cc2[C@@H]3[C@@H]1O)OCO4	-13.2% [at 9.04 µM]	
CCC(C)(O)C(=O)OC1C(=O)OC2CC3C(C)=CC(=O)C(O)C3(C)C3C4(O)OCC23C1C(C)C4O (centres undefined)		0.13 µM (active)
Cc1cc2ccccn2c1C(C[N+](=O)[O-])c1c(F)cccc1Cl (centres undefined)		14.6 µM (active)
CC(=O)c1c(O)c(C)c(O)c(Cc2c(O)c3c(c(C(=O)/C=C\c4ccccc4)c2O)OC(C)(C)C=C3)c1O		13.3 µM (active)
CCN(N=Nc1nonc1OC)c1nonc1OC	-6.66%	
COc1ccc(CNCCc2c[nH]c3ccccc23)cc1OC		18.4 µM (active)
CC(=O)OC1C2CCC3C1(CC(O)[C@@]1(O)[C@@H](CC(O)C1(C)C)[C@]3(C)O)C[C@@]2(C)O (some centres undefined)	0.989%	
CCC(=NCc1ccco1)c1c(O)n(Cc2ccccc2)c(=O)[nH]c1=O	-23.7%	
O=[N+]([O-])c1ccc(Cl)c(Cl)c1	-16.7%	
Cc1cccc(Cn2cccc(C(=O)Nc3ccc4c(c3)OCCO4)c2=O)c1		20.6 µM (active)
COC(=O)C1=C(c2ccc(OCc3ccccc3)cc2)C[C@@H]2CC[C@H]1N2C(=O)NCc1ccc(Cl)cc1		16.4 µM (active)
C=Cn1ccnc1P(=S)(c1cc(N(CC)CC)ns1)c1nccn1C=C		inactive
CC(Cc1cccs1)NCc1ccc(Cl)cc1 (centres undefined)	4.2%	
CN1CCN(C(=O)O[C@@H]2c3nccnc3C(=O)N2c2ccc(Cl)cn2)CC1	-14.9%	
CCN(CC)C(=O)c1ccc(NC(=O)c2cc(-n3cnnc3)ccc2Cl)cc1	-6.17%	
C/C(=C\C=C/[C@@H](C)C(=O)O)[C@H]1CN[C@H](C(=O)O)[C@@H]1CC(=O)O	-13%	
CC1CC=CCC12C(=O)NC(=S)NC2=O (centres undefined)	0.763%	
CN(Cc1cccc2ncccc12)C(=O)c1cnn(-c2nccc(-c3ccccc3F)n2)c1C1CC1		3.66 µM (active)
Cc1ccc(Cn2c(C)c3cnn(CC(=O)N4CCC5(CC4)OCCO5)c(=O)c3c2C)cc1		14.6 µM (active)
C=CCN(CC=C)C(=O)Nc1ccc(OCC)cc1		inactive
C[C@]12CCC3C(CC[C@H]4C[C@@H](O)CC[C@]34C)C1CC[C@@H]2O (some centres undefined)	4.7%	
COC1CC(OC2CC[C@@]3(C=O)C4CC[C@]5(C)C(C6=CC(=O)OC6)CC[C@@]5(O)C4CC[C@]3(O)C2)OC(C)C1O (some centres undefined)		0.92 µM (active)
ClC(Cl)(Cl)c1ccccc1	7.72%	
